The panel holds about 79,000 compounds, 15% with a hit somewhere; the sample as a whole holds those more often. Activity calls are given as the source filed them. No stated cut-off is given here; in the data, active means growth inhibition above about 70%; inactive means the rest.
How the values were obtained:
[1] = NCI Yeast Anticancer Drug Screen. Data for the rad52 strain (AID 147);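 further: 0% = growth of vehicle-treated control cultures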; conditions: S. cerevisiae rad52 mutant growth inhibition, stronger effect = higher value
In short: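 Inhibition of yeast growth, referenced to vehicle controls, was the measured output for a strain with defective DNA damage repair.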

[2] = NCI Yeast Anticancer Drug Screen. Data for the wt1 strain (AID 149);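 further: 0% = growth of vehicle-treated wt1 cultures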; conditions: S. cerevisiae wt1 strain (SPY 50644) growth inhibition, stronger effect = higher value
In short: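 Vehicle-normalised growth inhibition; strain wt1; compound exposure.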

[3] = NCI Yeast Anticancer Drug Screen. Data for the rad50EPP+ strain (AID 151);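 further: 0% = growth of vehicle-treated control cultures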; conditions: S. cerevisiae rad50 mutant strain, stronger effect = higher value
In short: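 Genetically defined yeast (rad50EPP+, DNA damage repair alteration) is grown with compound, and inhibition of growth is expressed relative to vehicle-treated controls.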

[4] = NCI Yeast Anticancer Drug Screen. Data for the mgt1 strain (AID 153); conditions: S. cerevisiae mgt1 mutant growth inhibition, stronger effect = higher value
In short: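 In the mgt1 strain, test compounds were added and growth inhibition was determined relative to vehicle-treated controls.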

[5] = NCI Yeast Anticancer Drug Screen. Data for the rad50 strain (AID 155);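 further: 0% = growth of vehicle-only cultures of the same strain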; conditions: S. cerevisiae rad50 strain growth inhibition, stronger effect = higher value
In short: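 A DNA repair-deficient yeast mutant serves as the test organism; compound-induced growth inhibition is calculated against vehicle-treated cells.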

[6] = NCI Yeast Anticancer Drug Screen. Data for the mec2-1 strain (AID 157); conditions: S. cerevisiae mec2-1 strain, stronger effect = higher value
In short: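 Each compound was tested on mec2-1 yeast, a strain altered in DNA damage repair or cell cycle control. Growth inhibition is reported relative to vehicle.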

[7] = NCI Yeast Anticancer Drug Screen. Data for the rad14 strain (AID 159);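 further: 0% = growth of vehicle-treated control cultures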; conditions: S. cerevisiae rad14 strain growth inhibition, stronger effect = higher value
In short: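 Vehicle-treated cultures served as the baseline for growth inhibition of a DNA repair-mutant yeast strain exposed to each compound.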

[8] = NCI Yeast Anticancer Drug Screen. Data for the sgs1 mgt1 strain (AID 161);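 further: 0% = growth of cultures given vehicle only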; conditions: S. cerevisiae sgs1 mgt1 strain, stronger effect = higher value
In short: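 Genetically altered yeast, compound exposure, growth inhibition relative to vehicle.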

[9] = NCI Yeast Anticancer Drug Screen. Data for the CLN2oe strain (AID 163);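 further: 0% = growth of vehicle-only control cultures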; conditions: S. cerevisiae CLN2oe strain, stronger effect = higher value
In short: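 First, the altered yeast strain was treated with each compound; second, its growth was measured; finally, inhibition was derived by comparison with vehicle controls.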

[10] = NCI Yeast Anticancer Drug Screen. Data for the cln2 rad14 strain (AID 165);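 further: 0% = growth equal to vehicle treated cultures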; conditions: S. cerevisiae cln2 rad14 strain, stronger effect = higher value
In short: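 Test compounds were added to cln2 rad14 yeast cultures; inhibition of growth was then determined by comparison with vehicle treatment.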

[11] = NCI Yeast Anticancer Drug Screen. Data for the bub3 strain (AID 167); conditions: S. cerevisiae bub3 mutant strain, stronger effect = higher value
In short: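 Inhibition values come from growth of compound-treated mutant yeast normalised to vehicle-treated controls.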

[12] = NCI Yeast Anticancer Drug Screen. Data for the wt2 strain (AID 169);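 further: 0% = growth of vehicle-treated yeast cultures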; conditions: S. cerevisiae wt2 strain growth inhibition, stronger effect = higher value
In short: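 The panel's yeast strains carry defined changes in DNA repair or cell cycle genes. Each strain is grown with compound, and growth loss is scored relative to vehicle.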

[13] = NCI Yeast Anticancer Drug Screen. Data for the mlh1 strain (AID 171);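 further: 0% = growth of vehicle-treated control cultures of the same strain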; conditions: S. cerevisiae mlh1 strain growth inhibition, stronger effect = higher value
In short: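 Inhibition values reflect reduced yeast growth in the presence of compound, referenced to vehicle controls, using a strain chosen for its alteration in DNA repair or cell cycle control.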

[14] = NCI Yeast Anticancer Drug Screen. Data for the sgs1 strain (AID 173);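 further: 0% = growth of vehicle-only control cultures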; conditions: S. cerevisiae sgs1 mutant, stronger effect = higher value
In short: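 Vehicle-treated cultures served as reference for growth inhibition of a yeast strain altered in DNA damage repair or cell cycle control after compound exposure.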

[15] = NCI Yeast Anticancer Drug Screen. Data for the mlh1 rad18 strain (AID 175); conditions: S. cerevisiae mlh1 rad18 strain growth inhibition, stronger effect = higher value
In short: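 Inhibition values reflect reduced growth of mutant yeast versus vehicle-treated controls following compound exposure; the mutations affect DNA damage repair.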

[16] = NCI Yeast Anticancer Drug Screen. Data for the rad18 strain (AID 177); conditions: S. cerevisiae rad18 mutant growth inhibition, stronger effect = higher value
In short: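 Steps: expose repair-mutant yeast to compound; measure growth; express as inhibition relative to vehicle control.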

[17] = at 5.0 µM (retest, dose inferred, filed as 0.5)
[18] = at 50.0 µM (retest, dose inferred, filed as 5.0)

Measured: growth inhibition

CC(=O)OCCOCNC(=S)N/N=C(\C)c1cnccn1
active: [1]; at 100.0 µM 77% | [4]; at 100.0 µM 82% | [5]; at 50.0 µM 73.4% | [5]; at 100.0 µM 85% | [6]; at 100.0 µM 75% | [7]; at 100.0 µM 84% | [8]; at 50.0 µM 72.7% | [9]; at 100.0 µM 82% | [11]; at 50.0 µM 75.3% | [11]; at 100.0 µM 84% | [12]; at 100.0 µM 74% | [13]; at 100.0 µM 80% | [14]; at 100.0 µM 80% | [16]; at 100.0 µM 82%
inactive: [1]; at 1.2 µM -27% | [1]; at 3.7 µM -41% | [1]; at 11.0 µM -19% | [1]; at 33.0 µM 20% | [2]; at 1.2 µM -14% | [2]; at 3.7 µM -11% | [2]; at 11.0 µM 5% | [2]; at 33.0 µM 28% | [2]; at 100.0 µM 69% | [3]; at 1.2 µM 9% | [3]; at 3.7 µM 9% | [3]; at 11.0 µM -9% | [3]; at 33.0 µM 0% | [3]; at 100.0 µM -4% | [4]; at 1.2 µM 8% | [4]; at 3.7 µM 9% | [4]; at 11.0 µM 29% | [4]; at 33.0 µM 53% | [5]; at 1.2 µM 13% | [5]; at 3.7 µM -1% | [5]; [17] -25% | [5]; at 11.0 µM 15% | [5]; at 33.0 µM 46% | [5]; [18] 45% | [6]; at 1.2 µM -17% | [6]; at 3.7 µM -17% | [6]; [17] -59% | [6]; at 11.0 µM -2% | [6]; at 33.0 µM 27% | [6]; [18] 44% | [6]; at 50.0 µM 59.7% | [7]; at 1.2 µM -8% | [7]; at 3.7 µM -12% | [7]; at 11.0 µM 5% | [7]; at 33.0 µM 46% | [8]; [17] -15% | [8]; [18] 43% | [9]; at 1.2 µM 8% | [9]; at 3.7 µM 2% | [9]; at 11.0 µM 12% | [9]; at 33.0 µM 21% | [10]; [17] -9% | [10]; [18] 45% | [10]; at 50.0 µM 60.8% | [11]; at 1.2 µM -18% | [11]; at 3.7 µM 17% | [11]; [17] -5% | [11]; at 11.0 µM 24% | [11]; at 33.0 µM 51% | [11]; [18] 67% | [12]; at 1.2 µM -23% | [12]; at 3.7 µM -24% | [12]; at 11.0 µM 6% | [12]; at 33.0 µM 25% | [13]; at 1.2 µM -1% | [13]; at 3.7 µM -4% | [13]; at 11.0 µM 15% | [13]; at 33.0 µM 49% | [14]; at 1.2 µM -23% | [14]; at 3.7 µM -15% | [14]; at 11.0 µM 0% | [14]; at 33.0 µM 41% | [15]; [17] -29% | [15]; [18] -7% | [15]; at 50.0 µM 62.4% | [16]; at 1.2 µM 7% | [16]; at 3.7 µM -5% | [16]; at 11.0 µM 13% | [16]; at 33.0 µM 32%

Reference: PubChem BioAssay (NCI)
